Our source for the composite z-score values is PubChem BioAssay.

The test concerns Lefty1. As to the kind of experiment: Lefty1 binders on small-molecule microarrays, primary screen, biochemical, small-molecule microarray, 635/667 nm fluorescence (AID 1139). The conditions noted are these: small-molecule microarray binding, fluorescence 635/667; higher = more signal.
Molecule `CCCCC(O)C1C=CC2C(=O)N(Cc3ccccc3)C(=O)C2N1n1cnnc1` (stereo not given) had a composite z-score of 0.289. In the case of `COCCCNC(=O)[C@@]1(C)c2ccccc2C(=O)N(c2ccc(C)cn2)[C@H]1c1ccc(CO)cc1` it was -0.939. As for `CCCC=C(CCC)[C@@H](NS(=O)(=O)c1cccc2cccnc12)c1ccc(C(=O)OC)cc1`, the composite z-score came out at 0.162.

For the molecule `COc1ccccc1CN1C(=O)c2ccccc2[C@](Cc2ccccc2I)(C(=O)NCCN2CCOCC2)[C@@H]1c1ccc(CO)cc1`, the composite z-score is 0.988. `C=C(COC)/C(=C/C[C@@H](OC(=O)c1ccncc1)c1cccc(OCCO)c1)c1cc(C(=O)OC)ccc1OC` registered a composite z-score of 1.63. The same measure for `C=CCNC(=O)[C@@H]1[C@H]2C(=O)O[C@H](c3ccccc3)[C@H](c3ccccc3)N2[C@H](c2ccc(O)cc2)[C@@]12C(=O)Nc1ccc(C#CCCO)cc12`: -0.836; for `COCCCNC(=O)[C@]1(Cc2ccccc2)N=C(c2ccc(OCCCO)cc2)O[C@@H]1c1ccccc1N=[N+]=[N-]`: 0.276. The same measure for `COC(=O)C(CC#Cc1ccc2c(c1)[C@]1(C(=O)N2)[C@H](c2ccccc2OCCO)N2[C@H](c3ccccc3)[C@H](c3ccccc3)OC(=O)[C@H]2[C@@H]1C(=O)Nc1nc2ccccc2s1)C(=O)OC`: 0.9; for `CCOC(=O)C[C@H]1[C@H](OC(=O)c2cc3ccccc3oc2=O)[C@@H](NC(=O)c2ccc3ccccc3n2)c2cc(OCCCO)ccc2N1C(=O)c1ccc2ccccc2n1`: 1.44. The same measure for `NCCCCCCNC(=O)[C@H]1C[C@H]2C(=O)N3CCC[C@H]3C(=O)N2[C@H]1c1ccc(O)cc1`: 0.918; for `C=CCOC(=O)[C@@H]1[C@H]2C(=O)O[C@H](c3ccccc3)[C@H](c3ccccc3)N2[C@H](c2ccc(OCCOC(=O)[C@@H]3C[C@@H]4C(=O)N[C@@H](CCCCNC(C)=O)C(=O)N4[C@@H]3c3ccc(O)cc3)cc2)[C@@]12C(=O)Nc1ccc(I)cc12`: 1.37; for `COc1ccc([Si](C)(C)[C@@H]2[C@@H](CCO)O[C@]3(C(=O)N(Cc4ccccc4)c4ccc(N5C(=O)COc6ccccc65)cc43)[C@H]2C)cc1`: 0.351.

`CN1C(=O)C2C=CC(C(O)c3cccc4ccccc34)N(NC(=O)OC(C)(C)C)C2C1=O` (stereo not given) yielded a composite z-score of -0.516. `COc1ccc(C(=O)Nc2ccc3c(c2)[C@]2(O[C@@H](CCO)[C@H]([Si](C)(C)c4ccc(OC)cc4)[C@H]2C)C(=O)N3Cc2ccccc2)cc1` showed a composite z-score of 1.26.

As for `O=C1c2ccccc2[C@](Cc2ccccc2I)(C(=O)NC2CC2)[C@H](c2ccc(CO)cc2)N1Cc1ccccc1Cl`, the composite z-score was determined as 0.0036. As to `COC(=O)C(CC#Cc1ccc2c(c1)[C@]1(C(=O)N2)[C@H](c2ccc(O)cc2)N2[C@H](c3ccccc3)[C@H](c3ccccc3)OC(=O)[C@H]2[C@@H]1C(N)=O)C(=O)OC`, the composite z-score is -2.6. `CC(C)CNC(=O)[C@@]1(C)c2ccccc2C(=O)N(Cc2ccccc2)[C@H]1c1ccc(CO)cc1` registered a composite z-score of -2.25. Molecule `COC(=O)C(CC#Cc1ccc2c(c1)[C@]1(C(=O)N2)[C@H](c2ccc(OCCO)cc2)N2[C@H](c3ccccc3)[C@H](c3ccccc3)OC(=O)[C@H]2[C@@H]1C(=O)O)C(=O)OC` gave a composite z-score of 0.861.

`CC(C)C(CO)N1C(=O)[C@@H]2[C@H]3C(=O)OCC=C[C@H]3OC23C=CCN(Cn2nnc4ccccc42)C(=O)[C@@H]13` (stereo not given in full) came in with a composite z-score of -1.72.

In turn, `O=C1N(Cc2ccccc2)c2ccccc2[C@H]2OC(c3ccc(OCCCO)cc3)=N[C@@]12CCS(=O)(=O)c1ccccc1` registered a composite z-score of 0.689. In the case of `CCCNC(=O)[C@@H]1c2ccccc2C(=O)N(CC23CC4CC(CC(C4)C2)C3)[C@H]1c1ccc(CO)cc1` it was 0.798; in that of `C=C(C)[C@@H]1CC=C(C(O)C2C=CC3C(=O)N(C4CCCCC4)C(=O)C3N2Nc2ccc(OC)cc2)CC1` (stereo not given in full), 0.606. With `OCCCC1=CC(c2cccs2)N(Cc2cccc(OC(F)(F)F)c2)CC1` (stereo not given), the composite z-score is 0.226.

`Cc1ccccc1C(O)C1C=CC2C(=O)N(Cc3ccccc3)C(=O)C2N1n1cnnc1` (stereo not given) yielded a composite z-score of 0.694. As to `COc1ccc([Si](C)(C)[C@H]2[C@H](CCO)O[C@@]3(C(=O)N(Cc4cccc(N5CCOC5=O)c4)c4ccccc43)[C@@H]2C)cc1`, the composite z-score amounted to 0.729. In the case of `COCCOC(=O)N1C(=O)[C@@]2(c3cc(C#CC4(O)CCCCCC4)ccc31)[C@H](C(=O)N1CCc3cc(OC)c(OC)cc3C1)[C@H]1C(=O)O[C@H](c3ccccc3)[C@H](c3ccccc3)N1[C@@H]2c1ccccc1OCCO` it was 1.28; in that of `CC(=O)NCCCC[C@@H]1NC(=O)[C@H]2C[C@@H](C(=O)NCCCCCN)[C@@H](c3cccc(OCCO)c3)N2C1=O`, 0.279. In the case of `COc1ccc(C#Cc2ccc3c(c2)[C@]2(C(=O)N3)[C@H](C(=O)O)[C@H]3C(=O)O[C@H](c4ccccc4)[C@H](c4ccccc4)N3[C@@H]2c2ccc(OCCO)cc2)cc1` it was 0.128; in that of `COCC1=C([C@H](O)CCc2ccccc2)[C@H](CO)[C@@H]2C(=O)N(C)C(=O)[C@@H]2C1`, 0.388. The same measure for `CC(C)(C)N1CC=CC23O[C@@H]4C=CCCOC(=O)C4[C@H]2C(=O)N(CCCO)[C@@H]3C1=O` (stereo not given in full): -0.292.

For the molecule `O=C1O[C@H](c2ccccc2)[C@H](c2ccccc2)N2[C@H]1[C@@H](C(=O)N1CCCCCCC1)[C@]1(C(=O)Nc3ccccc31)[C@H]2c1ccc(O)cc1`, the composite z-score was found to be 1.85. The same measure for `COC(=O)[C@]1(Cc2ccccc2CN=[N+]=[N-])N=C(c2ccc(OCCCO)cc2)O[C@@H]1c1ccccc1CN=[N+]=[N-]`: -0.222; for `O=C1c2ccccc2[C@](Cc2ccccc2I)(C(=O)NCC(F)(F)F)[C@H](c2ccc(CO)cc2)N1Cc1ccccc1`: 0.343; for `NC(=O)NCC#Cc1ccc2c(c1)[C@]1(C(=O)N2)[C@H](c2ccc(OCCO)cc2)N2[C@H](c3ccccc3)[C@H](c3ccccc3)OC(=O)[C@H]2[C@@H]1C(=O)N1CCCCCCC1`: 1.64.

`N#Cc1ccc(NN2C(C(O)c3ccco3)C=CC3C(=O)N(c4ccccc4)C(=O)C32)cc1` (stereo not given) came in with a composite z-score of -0.231.
